According to the supplement of paper PMC10849652:
Targets with a hit are over-represented here; the source holds about 8,800 in all. About 0.5% of all pairs of compound and target were hits.

compound: CN1CCC(CNc2ccc3ncc(-c4cccc(OC(F)(F)F)c4)n3n2)CC1; assay: log2 fold change, soluble protein after heating vs DMSO (PISA); higher = thermal stabilisation; K562 lysate, 10 uM; active = over 0.2 and 3.5 SD of the protein, either way, in both replicates (recomputed)
Procedure, shortened: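 The values are log-two fold changes in thermal stability compared with solvent controls and come from duplicates. They were obtained by TMTpro 16plex LC-MS/MS, with channel sums equalised, on the supernatant after 21,000xg for 90 min. That supernatant came from crude K562 extract at 1 mg/mL protein treated with 10 μM compound for 30 min, heated for 3 min across 48°C-58°C, pooled and brought to 0.5% NP-40 at 4°C.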

Chain of UniProt Q96I59 (Q96I59 whole entry, looked up): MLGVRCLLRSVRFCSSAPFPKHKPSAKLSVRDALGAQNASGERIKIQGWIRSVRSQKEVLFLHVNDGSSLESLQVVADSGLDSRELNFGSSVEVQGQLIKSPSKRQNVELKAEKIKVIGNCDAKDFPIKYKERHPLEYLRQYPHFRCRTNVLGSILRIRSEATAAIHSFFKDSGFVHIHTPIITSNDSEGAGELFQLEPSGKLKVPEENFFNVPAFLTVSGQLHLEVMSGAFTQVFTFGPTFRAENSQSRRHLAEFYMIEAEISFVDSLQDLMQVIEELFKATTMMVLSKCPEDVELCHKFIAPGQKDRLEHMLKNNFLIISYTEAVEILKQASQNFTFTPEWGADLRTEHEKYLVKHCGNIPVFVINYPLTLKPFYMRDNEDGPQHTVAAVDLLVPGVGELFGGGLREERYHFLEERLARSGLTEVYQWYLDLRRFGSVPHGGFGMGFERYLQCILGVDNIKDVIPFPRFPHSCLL
Chain of UniProt Q13423 (Q13423 whole entry, looked up): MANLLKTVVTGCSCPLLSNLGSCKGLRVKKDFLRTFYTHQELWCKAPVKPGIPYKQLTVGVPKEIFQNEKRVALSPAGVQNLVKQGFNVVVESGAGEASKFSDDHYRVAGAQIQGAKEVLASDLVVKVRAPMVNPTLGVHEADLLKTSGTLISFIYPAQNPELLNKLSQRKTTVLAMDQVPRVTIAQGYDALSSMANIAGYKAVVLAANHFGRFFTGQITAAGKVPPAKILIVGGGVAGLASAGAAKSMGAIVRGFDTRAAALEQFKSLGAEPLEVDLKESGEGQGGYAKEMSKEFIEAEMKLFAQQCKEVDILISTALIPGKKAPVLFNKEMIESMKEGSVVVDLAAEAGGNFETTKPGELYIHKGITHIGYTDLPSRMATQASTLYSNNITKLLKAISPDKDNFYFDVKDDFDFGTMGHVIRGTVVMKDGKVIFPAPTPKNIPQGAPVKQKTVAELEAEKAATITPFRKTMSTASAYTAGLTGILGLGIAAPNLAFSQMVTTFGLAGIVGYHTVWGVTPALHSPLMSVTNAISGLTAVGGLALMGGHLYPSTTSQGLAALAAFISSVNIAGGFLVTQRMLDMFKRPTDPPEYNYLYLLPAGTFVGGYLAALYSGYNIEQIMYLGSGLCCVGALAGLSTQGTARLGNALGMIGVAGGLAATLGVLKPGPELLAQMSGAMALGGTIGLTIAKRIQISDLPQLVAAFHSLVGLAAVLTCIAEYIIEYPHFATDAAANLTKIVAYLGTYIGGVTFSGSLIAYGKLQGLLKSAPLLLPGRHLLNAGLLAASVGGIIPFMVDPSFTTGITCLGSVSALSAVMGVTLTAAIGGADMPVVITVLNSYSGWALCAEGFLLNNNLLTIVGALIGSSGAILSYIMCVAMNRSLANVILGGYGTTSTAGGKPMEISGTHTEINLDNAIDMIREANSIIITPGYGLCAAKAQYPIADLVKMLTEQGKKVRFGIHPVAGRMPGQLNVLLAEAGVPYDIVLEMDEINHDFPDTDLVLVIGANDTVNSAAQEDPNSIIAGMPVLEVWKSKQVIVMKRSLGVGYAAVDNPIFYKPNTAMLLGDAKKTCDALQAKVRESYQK
Chain of UniProt Q9H4L5 (Q9H4L5 whole entry, looked up): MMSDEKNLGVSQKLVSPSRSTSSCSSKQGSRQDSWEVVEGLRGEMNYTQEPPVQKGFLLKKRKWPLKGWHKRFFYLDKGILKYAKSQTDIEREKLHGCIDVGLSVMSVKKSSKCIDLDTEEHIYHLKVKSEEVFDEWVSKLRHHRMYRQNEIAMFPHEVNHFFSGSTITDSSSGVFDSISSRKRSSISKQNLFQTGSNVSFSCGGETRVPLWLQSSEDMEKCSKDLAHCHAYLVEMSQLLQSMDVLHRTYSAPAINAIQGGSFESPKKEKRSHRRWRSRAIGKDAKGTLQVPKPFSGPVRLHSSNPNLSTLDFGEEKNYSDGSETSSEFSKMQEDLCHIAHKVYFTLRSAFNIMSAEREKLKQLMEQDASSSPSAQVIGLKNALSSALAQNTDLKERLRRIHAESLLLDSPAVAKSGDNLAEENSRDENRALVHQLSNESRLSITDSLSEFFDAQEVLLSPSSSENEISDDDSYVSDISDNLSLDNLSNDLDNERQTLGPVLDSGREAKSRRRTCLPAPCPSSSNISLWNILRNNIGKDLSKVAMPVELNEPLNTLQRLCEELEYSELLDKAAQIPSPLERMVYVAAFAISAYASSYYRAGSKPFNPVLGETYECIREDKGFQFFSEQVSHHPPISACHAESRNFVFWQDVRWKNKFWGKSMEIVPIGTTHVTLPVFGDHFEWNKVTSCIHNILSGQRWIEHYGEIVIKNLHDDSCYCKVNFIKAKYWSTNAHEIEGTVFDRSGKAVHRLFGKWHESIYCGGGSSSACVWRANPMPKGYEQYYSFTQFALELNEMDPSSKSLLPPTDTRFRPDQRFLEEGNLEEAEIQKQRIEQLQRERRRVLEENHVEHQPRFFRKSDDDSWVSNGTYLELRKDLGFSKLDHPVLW
Chain of UniProt Q15102 (Q15102 whole entry, looked up): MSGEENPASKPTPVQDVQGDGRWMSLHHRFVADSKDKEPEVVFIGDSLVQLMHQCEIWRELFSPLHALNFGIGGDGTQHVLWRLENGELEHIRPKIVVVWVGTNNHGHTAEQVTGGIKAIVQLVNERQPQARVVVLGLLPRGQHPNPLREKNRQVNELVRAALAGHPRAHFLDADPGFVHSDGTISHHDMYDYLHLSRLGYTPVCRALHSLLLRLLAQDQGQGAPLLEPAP
Chain of UniProt P49757 (P49757 whole entry, looked up): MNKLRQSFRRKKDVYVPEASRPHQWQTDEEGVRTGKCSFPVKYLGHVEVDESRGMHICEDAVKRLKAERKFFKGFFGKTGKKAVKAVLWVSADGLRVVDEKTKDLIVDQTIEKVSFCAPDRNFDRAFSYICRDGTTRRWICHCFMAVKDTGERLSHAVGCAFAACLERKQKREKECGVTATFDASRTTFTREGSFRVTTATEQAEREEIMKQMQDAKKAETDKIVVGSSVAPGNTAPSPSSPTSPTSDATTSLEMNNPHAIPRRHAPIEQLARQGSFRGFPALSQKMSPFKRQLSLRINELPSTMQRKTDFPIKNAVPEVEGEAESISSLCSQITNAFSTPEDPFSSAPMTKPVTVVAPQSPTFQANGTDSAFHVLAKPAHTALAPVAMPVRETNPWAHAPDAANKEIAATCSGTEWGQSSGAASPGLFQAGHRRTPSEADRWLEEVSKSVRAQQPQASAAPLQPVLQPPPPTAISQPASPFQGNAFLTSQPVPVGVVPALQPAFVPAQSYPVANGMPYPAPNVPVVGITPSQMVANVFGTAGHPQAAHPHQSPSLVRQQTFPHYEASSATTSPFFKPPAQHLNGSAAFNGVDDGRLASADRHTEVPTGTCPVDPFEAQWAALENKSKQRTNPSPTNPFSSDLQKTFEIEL
Chain of UniProt Q13469 (Q13469 whole entry, looked up): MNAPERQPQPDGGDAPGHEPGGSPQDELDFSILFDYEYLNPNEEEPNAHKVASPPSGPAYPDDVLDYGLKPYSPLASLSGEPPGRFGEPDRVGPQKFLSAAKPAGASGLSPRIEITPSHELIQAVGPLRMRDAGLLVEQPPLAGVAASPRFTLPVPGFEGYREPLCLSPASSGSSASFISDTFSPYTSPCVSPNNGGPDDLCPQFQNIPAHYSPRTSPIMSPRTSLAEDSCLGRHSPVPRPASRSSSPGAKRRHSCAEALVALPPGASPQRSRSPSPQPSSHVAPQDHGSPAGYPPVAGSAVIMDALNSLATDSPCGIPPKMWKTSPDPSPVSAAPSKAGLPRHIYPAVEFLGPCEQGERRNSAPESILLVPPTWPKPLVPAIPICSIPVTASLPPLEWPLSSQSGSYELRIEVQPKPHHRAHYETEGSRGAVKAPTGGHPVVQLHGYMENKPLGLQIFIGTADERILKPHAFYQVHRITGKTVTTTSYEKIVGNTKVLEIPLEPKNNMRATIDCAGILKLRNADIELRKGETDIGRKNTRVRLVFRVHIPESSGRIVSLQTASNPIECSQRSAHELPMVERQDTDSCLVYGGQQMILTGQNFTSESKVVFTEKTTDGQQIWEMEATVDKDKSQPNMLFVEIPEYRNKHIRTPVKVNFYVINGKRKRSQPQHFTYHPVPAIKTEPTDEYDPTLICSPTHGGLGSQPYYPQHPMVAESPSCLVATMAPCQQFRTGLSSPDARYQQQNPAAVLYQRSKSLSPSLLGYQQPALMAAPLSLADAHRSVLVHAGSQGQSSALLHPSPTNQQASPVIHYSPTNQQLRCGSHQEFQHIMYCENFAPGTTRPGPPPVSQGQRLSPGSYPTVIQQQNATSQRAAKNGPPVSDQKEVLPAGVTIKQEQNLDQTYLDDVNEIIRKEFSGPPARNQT
Chain of UniProt Q96IV0 (Q96IV0 whole entry, looked up): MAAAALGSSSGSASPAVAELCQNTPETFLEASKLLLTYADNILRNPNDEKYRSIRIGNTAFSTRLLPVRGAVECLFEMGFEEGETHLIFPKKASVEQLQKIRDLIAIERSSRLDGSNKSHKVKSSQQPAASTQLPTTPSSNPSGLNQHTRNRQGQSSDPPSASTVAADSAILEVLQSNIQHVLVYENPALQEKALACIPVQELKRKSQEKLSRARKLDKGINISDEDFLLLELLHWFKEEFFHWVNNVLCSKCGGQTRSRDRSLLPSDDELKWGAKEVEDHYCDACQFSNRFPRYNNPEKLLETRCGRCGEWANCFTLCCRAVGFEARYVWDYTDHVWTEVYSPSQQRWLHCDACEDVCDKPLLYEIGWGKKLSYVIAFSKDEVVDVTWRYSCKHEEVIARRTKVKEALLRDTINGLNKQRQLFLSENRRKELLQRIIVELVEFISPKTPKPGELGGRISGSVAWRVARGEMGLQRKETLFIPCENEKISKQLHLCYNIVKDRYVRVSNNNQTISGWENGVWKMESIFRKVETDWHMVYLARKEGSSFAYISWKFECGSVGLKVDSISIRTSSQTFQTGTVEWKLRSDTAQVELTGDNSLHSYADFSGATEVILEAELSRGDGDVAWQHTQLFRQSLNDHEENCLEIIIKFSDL
Chain of UniProt O00483 (O00483 whole entry, looked up): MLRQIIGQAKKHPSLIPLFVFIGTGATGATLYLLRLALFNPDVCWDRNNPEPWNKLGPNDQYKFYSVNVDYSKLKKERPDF

| Target | log2 fold change |
| --- | --- |
| NFAT5 isoform 5 (UniProt O94916) | 0.044 (inactive) |
| NQO1 (UniProt P15559) | -0.035 (inactive) |
| OARD1 (UniProt Q9Y530) | -0.034 (inactive) |
| NARS2 (UniProt Q96I59) | 0.027 (inactive) |
| OPA1 isoform 2 (UniProt O60313) | -0.192 (inactive) |
| NFKBIB (UniProt Q15653) | 0.096 (inactive) |
| NCAPH (UniProt Q15003) | -0.035 (inactive) |
| OCRL (UniProt Q01968) | 0.049 (inactive) |
| NNT (UniProt Q13423) | -0.004 (inactive) |
| NEXN (UniProt Q0ZGT2) | 0.209 (inactive) |
| NR3C1 isoform 3 (UniProt P04150) | -0.081 (inactive) |
| NGLY1 (UniProt Q96IV0) | -0.02 (inactive) |
| NUMBL (UniProt Q9Y6R0) | -0.011 (inactive) |
| PAFAH1B3 (UniProt Q15102) | -0.021 (inactive) |
| OLA1 (UniProt Q9NTK5) | 0.035 (inactive) |
| NUMB (UniProt P49757) | -0.061 (inactive) |
| OSBPL3 isoform 2 (UniProt Q9H4L5) | -0.068 (inactive) |
| NFATC2 (UniProt Q13469) | -0.002 (inactive) |
| PARP14 (UniProt Q460N5) | 0.075 (inactive) |
| MTHFD1L (UniProt B7ZM99) | -0.056 (inactive) |
| NSA2 (UniProt O95478) | -0.221 (inactive) |
| NBEAL2 (UniProt Q6ZNJ1) | -0.037 (inactive) |
| NDUFA4 (UniProt O00483) | -0.134 (inactive) |
